The values that follow come from PubChem BioAssay (NCATS).

Molecules are shown by their SMILES. Results filed as inconclusive are left out. Activity calls are given as the source filed them. Unless noted, the call rests on the fitted dose curve; in most records, active means well fitted curve in the direction sought with a large enough effect; inconclusive means small, poorly fitted or top-dose-only effect, or another doubt; inactive means no such curve, though single readings can be large; an effect the other way counts as inactive or inconclusive. A value given as a limit tells only on which side of the number the result lay.

A short description of test [1]: Cell Viability - Hek293 (AID 427;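 active means compounds whose dose-response curve shows a full or clear partial loss of cell viability, called from curve shape rather than a numeric limit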;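 further: potency means the concentration at half of the fitted maximal effect; cells exposed to compound for 40 hours at 37 °C before reading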). The note with it: qHTS. Put shortly:
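HEK293 cells in complete medium were exposed to compound for 40 hr at 37 °C, then cellular ATP was read by CellTiter-Glo luminescence. Data were normalized to DMSO (basal) and 100 uM tamoxifen (100% inhibition), and AC50 came from Hill fits.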

Test [2] in a line: Cell Viability - N2a (AID 540).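 Further: plate controls were DMSO alone for no effect and tamoxifen control for full effect; nearly all actives have a fitted effect of over 45% in size.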 The following applies: N2a mouse neuroblastoma cell viability; activity change, negative = cytotoxicity: at 92.2 µM (top of the series). In outline: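 Cytotoxicity was scored as loss of cellular ATP in N2a cells, a mouse neuroblastoma line. Compounds are applied in a qHTS concentration series for 40 hr at 37 °C.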
Test [3] is described as follows: Cell Viability - H-4-II-E (AID 543). Further: on the % scale 0 is the no-effect control and ±100 the full control effect; nearly all actives have a fitted effect of over 35% in size. The following applies: H-4-II-E rat hepatoma viability; series mostly up to 92.2 µM. In outline:
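Cells seeded at 1500 per well and rested 5 hr; compounds added; 40 hr incubation at 37 °C; CellTiter-Glo added, 20 min at room temperature; luminescence read. Hill-equation fits gave AC50.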

Test [4] can be described thus: Cell Viability - SH-SY5Y (AID 544).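 Further: 0% = DMSO alone and -100% = 100 µM tamoxifen; nearly all actives have a fitted effect of over 55% in size.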 The following applies: SH-SY5Y neuroblastoma cell viability; viability change, negative = cytotoxic: at 92.2 µM (top of the series). Put shortly: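 Cells were plated at 1500 per well and allowed 5 hr at 37 °C. Compounds were added across a concentration range and incubated 40 hr at 37 °C. CellTiter-Glo was added for 20 min at room temperature before luminescence reading.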

Test [5] is described as follows: Cell Viability - Renal Proximal Tubule (AID 545).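 Further: 0% = DMSO only and -100% = 100 µM tamoxifen; nearly all actives have a fitted effect of over 40% in size.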 The following applies: renal proximal tubule cells viability, primary cells of rat origin; activity change, negative = cytotoxicity: at 91.7 µM (top of the series). In outline: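 Luminescent ATP signal (CellTiter-Glo) served as the viability read-out after 40 hr compound exposure of freshly isolated rat proximal tubule cells at 37 °C. Concentration-dependent ATP loss was fitted with the Hill equation to give AC50.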

Test [6] can be described thus: Cell Viability - LYMP2-004 (AID 966).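 Further: plate controls were DMSO only for no effect and tetraoctylammonium bromide control for full effect; nearly all actives have a fitted effect of over 65% in size.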 The note with it: LYMP2-004 lymphoblastoid cell viability, qHTS; series mostly up to 92.2 µM. In outline: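 qHTS cytotoxicity: human lymphoblastoid line, 24 hr compound treatment, 37 C, complete medium. Viability read as cellular ATP via luciferase luminescence; tetraoctylammonium bromide served as positive control.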
The nature of test [7]: Cell Viability - LYMP2-005 (AID 967).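 Further: cells exposed to compound for 24 h at 37 °C; plate controls were DMSO only for no effect and 92 µM tetraoctylammonium bromide control for full effect.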 The following applies: LYMP2-005 lymphoblastoid cell viability; series mostly up to 92.2 µM. In outline: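 Acute cytotoxicity is scored as a concentration-dependent drop in intracellular ATP in human lymphoblastoid LYMP2-005 cells after 24 h compound treatment. ATP is quantified by luciferase luminescence, and AC50 is derived by Hill-equation modelling.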

Test [8] is described as follows: Cell Viability - LYMP2-009 (AID 968).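 Further: cells exposed to compound for 24 h at 37 °C; 0% = DMSO alone and the full-kill end = tetraoctylammonium bromide at 92 µM; nearly all actives have a fitted effect of over 55% in size.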 The following applies: LYMP2-009 lymphoblastoid cell viability; series mostly up to 92.2 µM.
A short description of test [9]: Cell Viability - LYMP2-015 (AID 971).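 Further: 0% = DMSO only and full effect = 92 µM tetraoctylammonium bromide; nearly all actives have a fitted effect of over 55% in size.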 The note with it: LYMP2-015 lymphoblastoid cell viability; series mostly up to 92.2 µM. In outline: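 Cells are seeded at 2500 per well and incubated 5 hr at 37 C. Compounds are added across a concentration series for 24 hr at 37 C. CellTiter-Glo is added, and luminescence is read after 30 min at room temperature.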
A short description of test [10]: Cell Viability - LYMP2-017 (AID 972).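 Further: cells exposed to compound for 24 hours at 37 °C; on the % scale 0 is the no-effect control and ±100 the full control effect; nearly all actives have a fitted effect of over 55% in size.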 The note with it: LYMP2-017 lymphoblastoid cell viability; series mostly up to 92.2 µM. Put shortly:
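Cytotoxicity is scored as a concentration-dependent drop in cellular ATP in a human lymphoblastoid line after 24 hr treatment at 37 C. Values are AC50s from Hill-equation modelling.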

The nature of test [11]: Cell Viability - LYMP2-006 (AID 978).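 Further: cells exposed to compound for 24 hours; on the % scale 0 is the no-effect control and ±100 the full control effect; nearly all actives have a fitted effect of over 60% in size.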 The note with it: LYMP2-006 lymphoblastoid cell viability, qHTS; series mostly up to 92.2 µM. Put shortly: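 Cells are seeded at 2500 per well and rested 5 hr at 37 C. Compounds are added across a concentration series for 24 hr at 37 C, after which ATP is quantified by luciferase luminescence.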
(In general: In qHTS, concentration-response curves come from the screen itself.)

Test [12] can be described thus: Cell Viability - LYMP2-010 (AID 981). The note with it: LYMP2-010 lymphoblastoid cell viability, qHTS; series mostly up to 92.2 µM. In outline: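 Steps: seed 2500 LYMP2-010 cells per well; incubate 5 hr at 37 C; add compound; incubate 24 hr at 37 C; add CellTiter-Glo, wait 30 min at room temperature; read luminescence. Concentration-response fitted to Hill equation for AC50.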

Test [13] is described as follows: qHTS assay for small molecule agonists of retinoid X receptor alpha signaling (AID 588544; calls by dose curve). The note with it: HEK293T RXRa-UAS-bla, beta-lactamase reporter, 18 h; 530 nm emission.
The target of test [14] is Retinoic acid receptor RXR-alpha (Homo sapiens) (UniProt P19793). The description is as above. The note with it: HEK293T RXRa-UAS-bla, beta-lactamase reporter, 18 h; series mostly up to 76.7 µM.
Retinoic acid receptor RXR-alpha (Homo sapiens), sequence (P19793 whole entry, looked up): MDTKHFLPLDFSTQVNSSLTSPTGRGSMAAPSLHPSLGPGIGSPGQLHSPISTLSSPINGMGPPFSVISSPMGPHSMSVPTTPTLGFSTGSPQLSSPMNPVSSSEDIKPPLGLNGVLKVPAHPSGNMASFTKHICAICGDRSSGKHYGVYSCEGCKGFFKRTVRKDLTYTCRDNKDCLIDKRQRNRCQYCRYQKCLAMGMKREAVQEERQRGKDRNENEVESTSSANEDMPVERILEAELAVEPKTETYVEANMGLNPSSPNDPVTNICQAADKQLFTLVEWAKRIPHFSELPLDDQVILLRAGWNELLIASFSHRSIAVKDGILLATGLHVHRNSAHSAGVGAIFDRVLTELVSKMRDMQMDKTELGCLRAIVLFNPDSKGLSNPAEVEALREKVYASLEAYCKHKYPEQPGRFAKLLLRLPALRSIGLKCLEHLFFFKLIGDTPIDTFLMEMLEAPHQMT
For test [15], the target named is Thyroid hormone receptor beta (Homo sapiens) (UniProt P10828). The experiment in a line: qHTS assay for small molecule agonists of thyroid hormone receptor beta signaling (AID 588545; calls by dose curve;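 further: 0% = DMSO only and 100% = 10 nM T3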). The note with it: TR-UAS-bla GripTite HEK 293, beta-lactamase ratio, agonist mode, 18 h; series mostly up to 76.7 µM. In outline:
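Beta-lactamase reporter activity under TR response element control is measured in HEK 293 cells after 18 hrs compound exposure. Signal is ratiometric CCF4 fluorescence, 460/530 nm.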

A short description of test [16]: qHTS assay for small molecule disruptors of the mitochondrial membrane potential - 1 hr assay (AID 651754; calls by dose curve; further: on the % scale 0 is the no-effect control and ±100 the full control effect; nearly all actives have a fitted effect of over 35% in size). The note with it: series mostly up to 92.2 µM. Put shortly:
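Loss of mitochondrial potential shifts the cationic dye from red mitochondrial aggregates to green cytoplasmic monomers. Cells (HepG2) are treated with compound for 1 hr before a 30 min dye incubation at 37C.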

Test [17] in a line: qHTS assay for small molecule disruptors of the mitochondrial membrane potential - 5 hr assay (AID 651755; calls by dose curve; further: on the % scale 0 is the no-effect control and ±100 the full control effect; nearly all actives have a fitted effect of over 40% in size). The note with it: JC-1-type ratio dye; series mostly up to 92.2 µM. In outline:
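Seed HepG2 overnight, add compound, incubate 5 hr at 37C and 5% CO2, stain 30 min with Mito-MPS, then measure monomer (490/535 nm) and aggregate (540/590 nm) fluorescence.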

Test [18] is described as follows: qHTS assay for small molecule agonists of the antioxidant response element (ARE) signaling pathway measured by Nrf2-dependant transcriptional activity (AID 720636; active means well fitted curve in the direction sought with a large enough effect in the repeat runs; an effect the other way counts as inactive or inconclusive; further: % of control where 0% means no effect). The following applies: ARE-luc HepG2, Nrf2 luciferase reporter, 16 h; series mostly up to 92.4 µM. Put shortly: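 Nrf2-dependent transcription is measured in ARE-luc HepG2 cells: compound is applied for 16 hr at 37 C after a 6 hr attachment period, and luciferase activity is quantified by luminescence using ONE-Glo.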

The nature of test [19]: MultiTox-Fluor Cytotoxicity Assay - LYMP1-002 - Dead Cells (AID 960).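 Further: 0% = DMSO and 100% = tetraoctylammonium bromide; nearly all actives have a fitted effect of over 60% in size.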 The following applies: LYMP1-002 lymphoblastoid cells, dead-cell protease fluorescence; series mostly up to 46.1 µM. In outline:
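Cells were plated, rested 5 hr, then treated with compound dilution series for 16 hr at 37 C. After adding substrate reagent and 60 min at room temperature, dead-cell protease fluorescence gave concentration-response curves fitted by the Hill equation.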

Test [20] deals with Nuclear receptor subfamily 1 group I member 2 (Rattus norvegicus) (UniProt Q9R1A7). Nature of the test: qHTS assay for small molecule activators of the rat pregnane X receptor (rPXR) signaling pathway (AID 651751; call rule not given here; further: 0% is about no effect). The note with it: rPXR reporter cells, luciferase (One-Glo), 24 h.
Nuclear receptor subfamily 1 group I member 2 (Rattus norvegicus), sequence (Q9R1A7 whole entry, looked up): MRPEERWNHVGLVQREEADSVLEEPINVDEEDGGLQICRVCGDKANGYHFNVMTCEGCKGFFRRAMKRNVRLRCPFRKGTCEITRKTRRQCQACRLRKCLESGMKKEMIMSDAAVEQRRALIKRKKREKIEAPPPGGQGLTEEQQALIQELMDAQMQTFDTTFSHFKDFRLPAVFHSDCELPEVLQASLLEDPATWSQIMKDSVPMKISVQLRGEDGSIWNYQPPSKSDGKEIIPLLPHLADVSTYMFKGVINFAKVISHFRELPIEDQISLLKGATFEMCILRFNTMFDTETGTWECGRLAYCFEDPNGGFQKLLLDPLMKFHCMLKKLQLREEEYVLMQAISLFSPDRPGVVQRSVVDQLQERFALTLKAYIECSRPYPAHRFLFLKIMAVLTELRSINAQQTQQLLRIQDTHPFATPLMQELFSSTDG

Thyroid hormone receptor beta (Homo sapiens), sequence (P10828 whole entry, looked up): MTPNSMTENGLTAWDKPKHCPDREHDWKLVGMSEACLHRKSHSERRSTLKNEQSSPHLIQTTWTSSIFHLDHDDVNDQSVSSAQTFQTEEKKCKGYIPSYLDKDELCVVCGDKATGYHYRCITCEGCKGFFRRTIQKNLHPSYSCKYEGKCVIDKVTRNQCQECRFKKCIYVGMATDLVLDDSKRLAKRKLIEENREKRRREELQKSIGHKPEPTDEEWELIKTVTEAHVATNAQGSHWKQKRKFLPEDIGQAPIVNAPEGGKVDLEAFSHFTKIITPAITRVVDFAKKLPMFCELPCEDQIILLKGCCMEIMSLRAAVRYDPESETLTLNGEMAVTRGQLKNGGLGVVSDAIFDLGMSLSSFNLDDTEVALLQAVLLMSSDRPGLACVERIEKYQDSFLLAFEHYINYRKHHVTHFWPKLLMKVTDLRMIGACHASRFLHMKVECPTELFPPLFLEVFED

In the case of `CCC(Cl)CC(Cl)C(Cl)C(Cl)C(Cl)C(C)Cl` (centres undefined), the Potency in [1] was > 92 µM (inactive). For the same molecule, the activity change, negative = cytotoxicity in test [2] is -24.5% (inactive). Also, the Potency entry in test [3], in test [4], in [5], in test [6], in [7] and in test [8] was “inactive” in each case. The Potency entry in [9], in [10], in test [11], in [12], in test [14] and in test [15] was “inactive” throughout. Also, the Potency result in [16], in [17] and in [18] was “inactive” throughout. Also, in test [13], the max response is -26.2%.

As for `Cc1c(N)cccc1Cl`, the Potency in test [1] is > 92 µM (inactive). Moreover, the activity change, negative = cytotoxicity in test [2] is -8.37% (inactive). Also, the Potency entry in test [3], in test [4], in test [5], in test [19], in test [6] and in test [7] was “inactive” throughout. Also, the Potency result in test [8], in [9], in test [10], in test [11], in test [12] and in test [14] was “inactive” throughout. For the same molecule, the Potency result in test [15], in test [16], in test [17] and in test [18] was “inactive” throughout. Further, the figures for the max response in [13] and in test [20] were 8.41% and 7.66% (inactive), respectively.

Regarding `Cc1ccc(N)cc1[N+](=O)[O-]`, the Potency in test [1] was > 92 µM (inactive). Also, the activity change, negative = cytotoxicity in test [2] is -8.48% (inactive). Moreover, the Potency result in test [3], in test [4], in [5], in test [6], in test [7] and in [8] was “inactive” each time. Further, the Potency entry in [9], in [10], in test [11], in test [12], in test [14] and in test [15] was “inactive” each time. Besides, the Potency result in [16], in test [17] and in test [18] was “inactive” in each case. Besides, the max response is 4.03% in [13] and -0.278% (inactive) in test [20].

Regarding `c1c[nH]cn1`, the Potency in [1] was > 92 µM (inactive). Further, the activity change, negative = cytotoxicity in test [2] was -11.6% (inactive). Besides, the Potency result in [3], in test [4], in test [5], in [19], in test [6] and in [7] was “inactive” each time. For the same molecule, the Potency entry in test [8], in test [9], in [10], in test [11], in [12] and in test [14] was “inactive” each time. In addition, the Potency result in test [15], in test [16], in test [17] and in [18] was “inactive” in each case. The max response is 1.75% in test [13] and -3.01% (inactive) in test [20].

As to `C/C(Cl)=C/CCl`, the Potency in test [1] is > 92 µM (inactive). Further, the activity change, negative = cytotoxicity in test [2] is -6.1% (inactive). Also, the Potency result in [3], in [4], in [5], in test [6], in test [7] and in test [8] was “inactive” throughout. Further, the Potency result in [9], in test [10], in test [11], in [12], in [14] and in test [15] was “inactive” each time. In addition, the Potency entry in [16], in [17] and in [18] was “inactive” throughout. Besides, the results for the max response in test [13] and in test [20] were -5.41% and -2.47% (inactive), respectively.

On to `OCC(CBr)(CBr)CBr`, for which the Potency in test [1] was > 92 µM (inactive). The Potency result in test [3], in test [4], in test [5], in [6], in test [7] and in test [8] was “inactive” in each case. The Potency result in [9], in [10], in test [11], in test [12], in [14] and in [15] was “inactive” each time. Moreover, the Potency entry in [16], in [17] and in test [18] was “inactive” throughout. For the same molecule, the results for the max response in test [13] and in test [20] were -4.28% and 6.71% (inactive), respectively.
